Experimental findings from article PMC10812921, “Transcriptional Coactivator BOB1 (OBF1, OCA-B) Modulates the Specificity of DNA Recognition by the POU-Domain Factors OCT1 and OCT2 in a Monomeric Configuration” are described below.

The first experiment addresses POU1 (OCT1 POU domain);BOB1 (OBF1, OCA-B) (human;human, UniProt P14859;Q16633 260-458;1-256, |). As to the kind of experiment: EMSA-SELEX-seq; with BOB1 (ternary complex band); 20 mM Tris-HCl pH 7.6, 140 mM NaCl, 10% glycerol, 0.5 mM EDTA, 0.05% Triton X-100, 0.1 mg/mL BSA, 0.1 mg/mL poly(dI-dC), 5 mM DTT, room temperature, 20 min; high values mean tight binding. The settings on record: protein: recombinant;recombinant; copies: 1;1; dsDNA, one strand shown. The method in brief:
(§1)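 A double-stranded random 35-nt library (300 ng, PCR-amplified) was incubated with 30 ng tagged POU-domain protein, with or without 28 ng coactivator protein, in 20 μL Tris–HCl pH 7.6 binding buffer for 20 min at RT. The proteins had been expressed in E. coli BL21, purified under denaturing conditions and renatured. Complex bands from native 6% PAGE were eluted and PCR-amplified over four rounds, then sequenced on Illumina. For binding preference, the percentage of sequenced 8-mers matching a motif pattern was calculated.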
(Mobility shift assays separate free from complexed probe on a gel.)
In the case of ACACCAAT, the binding signal is 0.0168 % of ANNNNAAN 8-mers.
For ACGATAAG, the binding signal was 0.0215 % of ANNNNAAN 8-mers.
Take ATACTAAC: the binding signal is 0.0304 % of ANNNNAAN 8-mers.
Same read-out and setting: the figure for AAGGTAAA is 0.144 % of ANNNNAAN 8-mers.
In the case of ATTCAAAA, the binding signal was 0.427 % of ANNNNAAN 8-mers.
With ACTTGAAA, the binding signal was 0.0433 % of ANNNNAAN 8-mers.
Consider ACACAAAG, for which the binding signal is 0.0418 % of ANNNNAAN 8-mers.
For AATGGAAT, the binding signal was 0.125 % of ANNNNAAN 8-mers.
Regarding AACGAAAG, the binding signal is 0.0328 % of ANNNNAAN 8-mers.
Turning to ACAAGAAA, the binding signal is 0.0386 % of ANNNNAAN 8-mers.
In the case of ATTTGAAC, the binding signal was 0.0745 % of ANNNNAAN 8-mers.
The same measure, in the same setting: in the case of ATGATAAA it was 0.0644 % of ANNNNAAN 8-mers; in that of ACGGAAAA, 0.0593 % of ANNNNAAN 8-mers; in that of AGTCGAAA, 0.0324 % of ANNNNAAN 8-mers.
Regarding AATTTAAG, the binding signal is 0.144 % of ANNNNAAN 8-mers.
On the same count and under the same terms, the figure for AGCAAAAC is 0.0792 % of ANNNNAAN 8-mers.
As for ACCAGAAC, the binding signal is 0.0129 % of ANNNNAAN 8-mers.
With AGGATAAA, the binding signal was 0.0609 % of ANNNNAAN 8-mers.
Regarding AACGGAAC, the binding signal was 0.025 % of ANNNNAAN 8-mers.
As for ATAAAAAG, the binding signal was 0.0925 % of ANNNNAAN 8-mers.
On the same count and under the same terms, the figure for ATTAGAAG is 0.0585 % of ANNNNAAN 8-mers; for AACTTAAG it is 0.0363 % of ANNNNAAN 8-mers.
With AAAGCAAC, the binding signal was 0.0281 % of ANNNNAAN 8-mers.
Same read-out and setting: the figure for AATGTAAA is 0.547 % of ANNNNAAN 8-mers; for ATGGGAAT it is 0.0995 % of ANNNNAAN 8-mers; for AAGTGAAT it is 0.0796 % of ANNNNAAN 8-mers.
In the case of ACATTAAA, the binding signal was 0.0624 % of ANNNNAAN 8-mers.
In the case of ACGTAAAT, the binding signal is 0.232 % of ANNNNAAN 8-mers.
On the same count and under the same terms, the figure for ATTATAAC is 0.0581 % of ANNNNAAN 8-mers.
Take ATCTCAAT: the binding signal was 0.0558 % of ANNNNAAN 8-mers.
With ATTCAAAT, the binding signal was 1.57 % of ANNNNAAN 8-mers.
AGCCGAAG: the binding signal was 0.0195 % of ANNNNAAN 8-mers.
With ATCTTAAC, the binding signal was 0.0402 % of ANNNNAAN 8-mers.
The same measure, in the same setting: in the case of ATTAAAAG it was 0.115 % of ANNNNAAN 8-mers; in that of AACGTAAC, 0.0211 % of ANNNNAAN 8-mers.
As for AAGAAAAT, the binding signal is 0.226 % of ANNNNAAN 8-mers.
As to ATACCAAT, the binding signal was 0.0394 % of ANNNNAAN 8-mers.
Turning to ACTTTAAA, the binding signal was 0.0652 % of ANNNNAAN 8-mers.
AAGCGAAA: the binding signal is 0.0429 % of ANNNNAAN 8-mers.

For the next experiment, the target named is T1, POU2 (OCT2 POU domain);BOB1 (OBF1, OCA-B) (human;human, UniProt P09086;Q16633 175-386;1-256, |).
T1 sequence 1: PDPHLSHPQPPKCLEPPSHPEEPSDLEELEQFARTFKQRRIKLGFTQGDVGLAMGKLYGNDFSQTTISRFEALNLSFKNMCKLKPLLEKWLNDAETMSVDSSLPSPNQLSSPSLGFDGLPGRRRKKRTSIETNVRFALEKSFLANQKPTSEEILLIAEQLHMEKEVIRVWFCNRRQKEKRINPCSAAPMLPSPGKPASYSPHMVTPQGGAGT
T1 sequence 2: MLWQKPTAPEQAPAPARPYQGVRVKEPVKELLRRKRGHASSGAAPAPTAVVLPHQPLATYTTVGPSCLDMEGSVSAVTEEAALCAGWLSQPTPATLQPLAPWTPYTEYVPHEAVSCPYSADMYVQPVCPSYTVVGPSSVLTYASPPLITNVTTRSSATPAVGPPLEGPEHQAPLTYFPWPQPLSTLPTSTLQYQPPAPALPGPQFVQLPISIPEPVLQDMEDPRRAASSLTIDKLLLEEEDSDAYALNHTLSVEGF
Described as above. The settings on record: protein: recombinant;recombinant; copies: 1;1; dsDNA, one strand shown. The method, boiled down:
as §1
In the case of ACACCAAT, the binding signal is 0.019 % of ANNNNAAN 8-mers.
ACGATAAG: the binding signal was 0.0314 % of ANNNNAAN 8-mers.
On the same count and under the same terms, in the case of ATACTAAC it was 0.0396 % of ANNNNAAN 8-mers; in that of AAGGTAAA, 0.0933 % of ANNNNAAN 8-mers.
In the case of ATTCAAAA, the binding signal is 0.278 % of ANNNNAAN 8-mers.
Same read-out and setting: in the case of ACTTGAAA it was 0.0371 % of ANNNNAAN 8-mers; in that of ACACAAAG, 0.0305 % of ANNNNAAN 8-mers.
Regarding AATGGAAT, the binding signal was 0.147 % of ANNNNAAN 8-mers.
On the same count and under the same terms, the figure for AACGAAAG is 0.0264 % of ANNNNAAN 8-mers.
In the case of ACAAGAAA, the binding signal was 0.0322 % of ANNNNAAN 8-mers.
ATTTGAAC: the binding signal is 0.0553 % of ANNNNAAN 8-mers.
Turning to ATGATAAA, the binding signal was 0.0619 % of ANNNNAAN 8-mers.
Consider ACGGAAAA, for which the binding signal was 0.0446 % of ANNNNAAN 8-mers.
Still for that read-out and setting: the figure for AGTCGAAA is 0.0322 % of ANNNNAAN 8-mers; for AATTTAAG it is 0.12 % of ANNNNAAN 8-mers; for AGCAAAAC it is 0.0446 % of ANNNNAAN 8-mers.
For ACCAGAAC, the binding signal was 0.0223 % of ANNNNAAN 8-mers.
Consider AGGATAAA, for which the binding signal was 0.0718 % of ANNNNAAN 8-mers.
AACGGAAC: the binding signal was 0.0206 % of ANNNNAAN 8-mers.
Take ATAAAAAG: the binding signal was 0.0735 % of ANNNNAAN 8-mers.
Still for that read-out and setting: the figure for ATTAGAAG is 0.066 % of ANNNNAAN 8-mers; for AACTTAAG it is 0.0363 % of ANNNNAAN 8-mers; for AAAGCAAC it is 0.0272 % of ANNNNAAN 8-mers.
On to AATGTAAA, for which the binding signal is 0.552 % of ANNNNAAN 8-mers.
The same measure, in the same setting: the figure for ATGGGAAT is 0.116 % of ANNNNAAN 8-mers; for AAGTGAAT it is 0.0669 % of ANNNNAAN 8-mers.
For ACATTAAA, the binding signal is 0.0611 % of ANNNNAAN 8-mers.
Still for that read-out and setting: the figure for ACGTAAAT is 0.147 % of ANNNNAAN 8-mers; for ATTATAAC it is 0.057 % of ANNNNAAN 8-mers.
For ATCTCAAT, the binding signal was 0.0768 % of ANNNNAAN 8-mers.
As to ATTCAAAT, the binding signal was 1.95 % of ANNNNAAN 8-mers.
As to AGCCGAAG, the binding signal is 0.0182 % of ANNNNAAN 8-mers.
For ATCTTAAC, the binding signal is 0.0512 % of ANNNNAAN 8-mers.
Turning to ATTAAAAG, the binding signal was 0.102 % of ANNNNAAN 8-mers.
AACGTAAC: the binding signal is 0.0272 % of ANNNNAAN 8-mers.
As to AAGAAAAT, the binding signal is 0.0958 % of ANNNNAAN 8-mers.
On to ATACCAAT, for which the binding signal is 0.0471 % of ANNNNAAN 8-mers.
In the case of ACTTTAAA, the binding signal was 0.0495 % of ANNNNAAN 8-mers.
The same measure, in the same setting: in the case of AAGCGAAA it was 0.0289 % of ANNNNAAN 8-mers.
